Data as given in ChEMBL document CHEMBL3988442, “University of Dundee, Small-Polar-MMV Screening Library” (2021).
Screen size: about 48,000 compounds; about 13,000 (27%) showed an effect of 50% or more. Some of the results follow.

Test system: Wolbachia pipientis
Assay: Anti-Wolbachia Cell-Based Screen
Format: functional
Set-up: scale not given: in the data most compounds retested in dose-response had high values
Conditions: 5 µM

SMILES | Percent Effect
CCC(CO)N(Cc1cccs1)C(=O)Cc1ccncc1 (stereo not given) | -5.56%
COc1ccc(F)cc1S(=O)(=O)NCCn1cnc(C)cc1=O | 77.48%
C=Cc1ccc(C(=O)N2CCCC(Nc3ccc(F)c(F)c3)C2)cc1 (stereo not given) | -24.37%
Cc1noc(C(C)C)c1C(=O)NCc1cccc(CN(C)C)c1 | 74.15%
Cc1nc(-c2ccsc2)ccc1C(=O)NCCC1CCCO1 (stereo not given) | -16.18%
O=C(NCCC(=O)N1CCCC1)C(OC1CCCC1)c1ccccc1 (stereo not given) | -0.3907%
CCC[C@H]1CN(Cc2ccc(N(C)C)nc2)C[C@@H]1NC(=O)CSC | -2.183%
CN(Cc1cscn1)Cc1cc2c(cc1Br)OCO2 | 7.123%
CC(=O)N1CCC2(CC1)[C@@H]1CN(Cc3cccnc3)C[C@@H]1C(=O)N2C | -30.73%
COc1cc(F)ccc1N(C)Cc1cccnc1 | -2.533%
CCC1=N[C@@]2(CC[C@@H]3CN(S(=O)(=O)N(C)C)C[C@@H]32)C(=O)N1CC(C)C | -19.59%
Cc1ncc(CN2CCOC(CN(C)c3cccnn3)C2)s1 (stereo not given) | -7.672%
Cc1ccc(NC(=O)N(C)CC(O)COCCOC(C)C)c(Br)c1 (stereo not given) | -14.49%
CC(C)CNC[C@H]1COCc2nc3cccnc3n21 | -3.474%
CC(C)n1[nH]c(=O)c2c1NC(=O)CC2C1CCCCC1 (stereo not given) | 0.5792%
CC(C1CCN(Cc2ccc(OC(F)F)cc2)CC1)N1CCOCC1 (stereo not given) | 6.94%
O=C(O)C(F)(F)F.O=C(c1cccnc1)N1CCC2(CC1)CCN(c1ccsc1)C2=O | 13.97%
Cc1cc2c(cc1Cl)C=CC1(CCN(CC(=O)NC3CCCC3)CC1)O2 | 121.2%
c1ccc(CCN2CCCC2c2cncc(Nc3nncs3)n2)cc1 (stereo not given) | 77.51%
Cc1nccn1-c1cc(CNC(=O)COCC2CC2)ccn1 | -10.58%

SMILES | Percent Effect
O=C(c1ccco1)N1CCCC(c2cc(C(F)(F)F)n3ncnc3n2)C1 (stereo not given) | 95.67%
CC[C@H](CO)NC(=O)c1coc(COc2ccccc2F)n1 | -31.99%
CCN(CC1CCOC1)C(=O)c1ccccc1NS(=O)(=O)CC (stereo not given) | 0.4037%
N#Cc1cccnc1NCc1ccc(S(=O)(=O)NC2CC2)cc1 | -3.149%
Cc1cnc(N2CC(C(=O)N3CCOCC3)C3(CCOCC3)C2)nc1 (stereo not given) | -3.796%
CC(C)C(NC(=O)c1ccccc1F)C(=O)Nc1cnn(C)c1 (stereo not given) | 10.34%
CNS(=O)(=O)c1ccc(C(=O)NCCNc2ncccn2)cc1 | 1.025%
Cc1ccc(-n2ccnc2)c(C(=O)NCCOCC(F)(F)F)c1 | 1.401%
CSc1ccc(-c2nc(CN3CCC(NC(C)=O)C3)c(C)o2)cc1 (stereo not given) | -8.203%
CCNC(=O)c1ccc2ccc(N(CC)CC)n2c1 | 1.029%
CC(C)N(C)S(=O)(=O)c1ccc2c(c1)CCN(C(=O)c1cccnn1)C2 | 105.4%
N#Cc1cc2n(n1)CCN(C(=O)CCc1c[nH]c3ccccc13)C2 | -21.25%
CC(NCCN1CCN(C(=O)C2CCCC2)CC1)c1nccs1 (stereo not given) | 4.028%
CC1=N[C@@]2(CC[C@@H]3CN(Cc4ccccc4F)C[C@@H]32)C(=O)N1C | 100.6%
Cc1nn(-c2ccccc2)nc1C(=O)NCC(c1ccsc1)N(C)C (stereo not given) | -0.008163%
CC(C)CC(C)NC1CCN(c2ccc(-c3cscn3)cc2)CC1 (stereo not given) | 3.924%
CSc1ncccc1C(=O)N(CCO)Cc1ccccc1 | 110.2%
O=C1NCCN1C1CCCN(Cc2coc(-c3ccc(F)cc3)n2)C1 (stereo not given) | -1.248%
O=C(Cc1ccc2c(c1)OCC2)Nc1nn[nH]n1 | 216.7%
CC(C)N(C)C(=O)c1ccc(CNc2ncc(C#N)cc2Cl)cc1 | -8.928%

SMILES | Percent Effect
CN1CCC(C2CCN(Cc3cccc(-n4cccn4)c3)CC2)C1 (stereo not given) | -5.048%
CO[C@H]1CCN(S(=O)(=O)c2cn(C)cn2)[C@H]1Cc1cnn(C)c1.O=C(O)C(F)(F)F | -3.902%
Cn1cnc2c1C(COCC1CC1)CN(Cc1ccsc1)C2 (stereo not given) | 3.226%
Fc1cccc(C(NCc2ncc[nH]2)c2ccccn2)c1 (stereo not given) | -5.246%
CN(Cc1noc(C2CC2)n1)C1CCN(CCc2cccs2)C1 (stereo not given) | 86.2%
NC(=O)c1ccc(NC(=O)N2CCN(c3cccs3)CC2)c(F)c1 | -5.895%
Cn1cc(-c2cnc(-c3ccnn3C)nc2)cc1C(=O)NC1CC1 | 95.89%
CCS(=O)(=O)N1CCN(C(=O)C(C)C)CC2(CC(=O)N(C)C2)C1 (stereo not given) | -2.529%
O=C(NC1CCC1)[C@@H]1C[C@@H]2CCN(CCc3ccccc3)C[C@H]2O1.O=C(O)C(F)(F)F | 2.186%
Cc1cccc(N2CCN(C(=O)c3c(C)nn(C)c3C)CC2)c1C | 34.44%
Cc1cc(C)n(-c2ccc(C(=O)NCC(CO)Cc3cccs3)cc2)n1 (stereo not given) | 87.25%
Cc1ccc(CN2CCOC(C)(c3cnn(C)c3)C2)cc1 (stereo not given) | -10.42%
Cc1cc(C(=O)N2CCCN(Cc3cnn(C(C)C)c3)CC2)no1 | 2.122%
O=C(c1ccc(O)nc1)N1CCc2ccc(O)cc2C1 | -1.234%
Cc1nn(C)c(Cl)c1C1CCCN1C(=O)c1ccc[nH]1 (stereo not given) | 99.71%
COc1ccc(-c2nc3c([nH]2)CCCNC3=O)cc1OC | 96.66%
O=C(Cc1ccc(F)cc1)NCCNCC1CNc2ccnn2C1 (stereo not given) | -7.839%
Cn1ccnc1COc1ccc(COC(=O)C2CCCO2)cc1 (stereo not given) | 0.9583%
CN(C(=O)C1CCOCC1)[C@@H]1CCC[C@@H](N2CCOCC2)[C@@H]1O | 124.2%
Cn1cc(CNC2CCS(=O)(=O)C2)c(-c2cc3ccccc3o2)n1 (stereo not given) | -8.31%
